Results: PubChem BioAssay (EPA / NIEHS)
“And” between values parts separate entries of the source, which are not always exact repeats. Identical values can stand only once. Results filed as inconclusive are left out. The source holds several records for some structures; these can differ, active in one and inactive in another. The source made the active and inactive calls. Rule for the calls, unless noted: active = hit-call score of the fitted dose curve at least 0.9, where 1 is the maximum; inconclusive = response in the unintended direction; inactive = score below 0.9.

What was measured:
[1] = biological target: Estrogen receptor beta (Homo sapiens) (UniProt Q92731); assay: OT_ER_ERbERb_1440: Odyssey Thera (OT) 24-hour HEK293T Protein-Complementation Assay for Estrogen Receptor-beta/-beta Homodimer (AID 2283380);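 note: fluorescence gain from ER beta LBD homodimer complementation read by laser scanning cytometry; scored as signal increase over DMSO baseline for both agonists and antagonists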
Outline: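 HEK293T cells stably expressing human ER-beta LBD (aa 310-547) PCA homodimer pair, dosed 24 h; formaldehyde-fixed, Draq5-stained. Readout: increase in nuclear (agonist) or nuclear plus cytoplasmic (antagonist) fluorescence intensity versus DMSO, gain-of-signal fitting.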

[2] = biological target: Estrogen receptor (Homo sapiens) (UniProt P03372); assay: OT_ERa_GFPERaERE_0480: Odyssey Thera (OT) 8-hour HeLa Transcription Induction Assay for Estrogen Receptor (AID 2283381; active = hit-call score of the fitted dose curve at least 0.9, where 1 is the maximum; inactive = score below 0.9)
Outline: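 GFP-ERE reporter, HeLa, 8 h exposure. Readout: fluorescence microscopy, high-content image analysis. Fit direction positive vs DMSO negative control.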

[3] = biological target: Estrogen receptor (Homo sapiens) (UniProt P03372); assay: OT_ERa_GFPERaERE_0120: Odyssey Thera (OT) 2-hour HeLa Transcription Induction Assay for Estrogen Receptor (AID 2283382)
Outline: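 Fluorescence microscopy read-out: inducible fluorescent protein reporter in HeLa cells, imaged 2 h post-dose. Signal increase over DMSO negative control fitted as single primary endpoint via high content image analysis.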

[4] = biological target: Bile acid receptor (Homo sapiens) (UniProt Q96RI1); assay: OT_FXR_FXRSRC1_0480: Odyssey Thera (OT) 8-hour HEK293T Protein-Complementation Assay for Farnesoid X receptor/SRC-1 Co-activator (AID 2283383)
Outline: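 Fluorescence intensity read-out, 8 h post-dose, HEK293T protein-fragment complementation; FXR bait and SRC-1 prey each linked to reporter fragments. Activity scored as signal increase over DMSO negative control.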

[5] = biological target: Bile acid receptor (Homo sapiens) (UniProt Q96RI1); assay: OT_FXR_FXRSRC1_1440: Odyssey Thera (OT) 24-hour HEK293T Protein-Complementation Assay for Farnesoid X receptor/SRC-1 Co-activator (AID 2283384)
Outline: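 Fluorescence readout, 24 h post-dose, HEK293T; FXR and SRC-1 fused to complementary reporter fragments, association reconstitutes signal. Positive-direction fit vs DMSO baseline.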

[6] = biological target: Retinoic acid receptor RXR-alpha (Homo sapiens) (UniProt P19793); assay: OT_NURR1_NURR1RXRa_0480: Odyssey Thera (OT) 8-hour HEK293T Protein Complementation Assay for Nurr1/retinoid X receptor (RXR) (AID 2283385)
Outline: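 Read-out: fluorescence from protein-fragment complementation between Nurr1 and RXRα in human HEK293T cells, 8 h after dosing. DMSO served as negative control; increased signal counted as activity.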

[7] = biological target: Retinoic acid receptor RXR-alpha (Homo sapiens) (UniProt P19793); assay: OT_NURR1_NURR1RXRa_1440: Odyssey Thera (OT) 24-hour HEK293T Protein Complementation Assay for Nurr1/retinoid X receptor (RXR) (AID 2283386)
Outline: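 Fluorescence PCA read-out; HEK293T; 24 h post-dose; bait/prey fused to reporter fragments; gain-of-signal fit vs DMSO negative control.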

[8] = biological target: Peroxisome proliferator-activated receptor gamma (Homo sapiens) (UniProt P37231); assay: OT_PPARg_PPARgSRC1_0480: Odyssey Thera (OT) 8-hour Protein-Complementation Assay for Peroxisome Proliferator-activated Receptor Gamma / SRC-1 Co-activator (AID 2283387);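 note: nuclear to cytoplasmic split Venus YFP fluorescence ratio reporting PPARg SRC-1 interaction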
Outline: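 Protein-fragment complementation in HEK293T: Venus YFP halves (residues 1-158, 159-239, mutated to IFP1/IFP2) fused to PPARg/SRC-1. 8 h exposure; N/C ratio at 488 nm; DMSO negative control.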

[9] = biological target: Peroxisome proliferator-activated receptor gamma (Homo sapiens) (UniProt P37231); assay: OT_PPARg_PPARgSRC1_1440: Odyssey Thera (OT) 24-hour Protein-Complementation Assay for Peroxisome Proliferator-activated Receptor Gamma/ SRC-1 Co-activator (AID 2283388);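 note: nuclear to cytoplasmic ratio of reconstituted Venus YFP fluorescence in fixed imaged cells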
Outline: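 Readout: nuclear-to-cytoplasmic 488 nm fluorescence ratio, ≥350 cells per image, 8 images per well, after 24 h compound exposure of HEK293T expressing PPARg/SRC-1 split-YFP fusions. Activity fitted in positive direction against DMSO.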

[10] = read-out: Tumor necrosis factor receptor superfamily member 6 (Homo sapiens) (UniProt P25445); assay: LTEA_HepaRG_FAS: Life Technologies and Expression Analysis (LTEA) Assay for Fas cell surface death receptor (FAS) using HepaRG (AID 2283447; active = hit-call score of the fitted dose curve at least 0.9, where 1 is the maximum; inactive = score below 0.9); details: mRNA level, 48 h; actives raise or lower the signal
Outline: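 Differentiated human HepaRG cells, pre-cultured 48 h, were exposed in duplicate for 48 h to 8-point half-log concentrations (top 100 uM, 0.5% DMSO) in serum-free induction medium; FAS mRNA measured by qRT-PCR, normalized to ACTB/GAPDH/POLR2A, bidirectional fit versus DMSO.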

[11] = biological target: mouse Estrogen Receptor alpha (Era), Esr1 (gene 13982) (UniProt P19785); assay: NVS_NR_mERa: NovaScreen (NVS) Nuclear Receptor Binding Assay for mouse Estrogen Receptor alpha (Era) (AID 2283378);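 note: hit means loss of bound radioligand signal relative to DMSO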
Outline: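 Filter scintillation counts of bound radioligand, measured 18 h post-dose, gave the readout; decreased signal relative to DMSO controls indicated displacement from mouse Era. Primary screen ran in duplicate at 25 uM; active chemicals were retested across concentrations.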

[12] = CEETOX_H295R_OHPREG: CeeTox H295R High-throughput Steroidogenesis Assay for OH-Pregnenolone (OHPREG) (AID 2283434; active = hit-call score of the fitted dose curve at least 0.9, where 1 is the maximum; inactive = score below 0.9); details: actives raise or lower the signal
Outline: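 Readout: HPLC-MS/MS of 17alpha-hydroxypregnenolone in medium after 48 h chemical exposure of H295R cells pretreated with forskolin. Values fitted bidirectionally relative to DMSO; chemicals reducing viability to 20–70% were retested after 10-fold dilution.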

[13] = CEETOX_H295R_OHPROG: CeeTox H295R High-throughput Steroidogenesis Assay for OH-Progesterone (OHPROG) (AID 2283435; active = hit-call score of the fitted dose curve at least 0.9, where 1 is the maximum; inactive = score below 0.9;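 for AC50: 17alpha-hydroxyprogesterone secreted into medium measured by HPLC-MS/MS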); details: actives raise or lower the signal
Outline: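 HPLC-MS/MS quantification of 17alpha-hydroxyprogesterone secreted by H295R cells after 48 h chemical exposure, following 48 h 10 uM forskolin prestimulation. Gain or loss of signal fitted relative to DMSO. Viability checked by MTT in the same wells.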

[14] = CEETOX_H295R_CORTIC: CeeTox H295R High-throughput Steroidogenesis Assay for Corticosterone (CORTIC) (AID 2283437; active = hit-call score of the fitted dose curve at least 0.9, where 1 is the maximum; inactive = score below 0.9;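 note: corticosterone secreted into medium quantified by mass spectrometry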); details: actives raise or lower the signal
Outline: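 Steps: seed H295R, adhere overnight; 10 uM forskolin 48 h; replace with chemical (0.1% DMSO) 48 h; extract medium with MTBE; quantify corticosterone by HPLC-MS/MS; score bidirectionally vs DMSO.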

[15] = CEETOX_H295R_CORTISOL: CeeTox H295R High-throughput Steroidogenesis Assay for Cortisol (AID 2283438; active = hit-call score of the fitted dose curve at least 0.9, where 1 is the maximum; inactive = score below 0.9;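 note: cortisol secreted into medium quantified by LC-MS/MS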); details: actives raise or lower the signal
Outline: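 Read-out: cortisol in culture medium by reverse-phase C18 HPLC with ESI-positive tandem MS, after MTBE liquid-liquid extraction. Cells: human adrenal H295R, forskolin-primed (10 uM, 48 h) before 48 h chemical exposure in 0.1% DMSO.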

[16] = CEETOX_H295R_DOC: CeeTox H295R High-throughput Steroidogenesis Assay for DOC (AID 2283439; active = hit-call score of the fitted dose curve at least 0.9, where 1 is the maximum; inactive = score below 0.9); details: actives raise or lower the signal
Outline: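 Human adrenocortical H295R cells, passages up to 10, received 10 uM forskolin for 48 h before chemical addition. After another 48 h exposure in 0.1% DMSO, secreted DOC was measured by LC-MS/MS, with gain or loss fitted against DMSO controls.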

[17] = CEETOX_H295R_PROG: CeeTox H295R High-throughput Steroidogenesis Assay for Progesterone (PROG) (AID 2283442; active = hit-call score of the fitted dose curve at least 0.9, where 1 is the maximum; inactive = score below 0.9); details: actives raise or lower the signal
Outline: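 Progesterone read-out: HPLC-MS/MS on MTBE extracts of conditioned medium after 48 h chemical exposure of forskolin-primed (10 uM, 48 h) H295R cells. Gain or loss of signal was fitted relative to DMSO baseline.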

[18] = biological target: Agonist Androgen Response Element (ARE), AR (gene 367) (UniProt P10275); assay: OT_AR_ARELUC_AG_1440: Odyssey Thera (OT) 24-hour CHO-K1 Luciferase Assay for Agonist Androgen Response Element (ARE) (AID 2283379)
Outline: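 Luminescence increase above DMSO, read after a 24 h compound treatment of CHO-K1 cells expressing an androgen response element luciferase reporter, gives the single primary endpoint; concentration-response fitting used the positive direction.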

[19] = CEETOX_H295R_ANDR: CeeTox H295R High-throughput Steroidogenesis Assay for Androstenedione (ANDR) (AID 2283436; active = hit-call score of the fitted dose curve at least 0.9, where 1 is the maximum; inactive = score below 0.9;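 note: human H295R adrenal cells exposed for 48 h with androstenedione measured in medium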); details: actives raise or lower the signal
Outline: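 Steroidogenesis in H295R adrenal cells after 48 h dosing; androstenedione quantified by LC-MS/MS, with DMSO as negative control and baseline for bidirectional curve fitting.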

[20] = CEETOX_H295R_ESTRADIOL: CeeTox H295R High-throughput Steroidogenesis Assay for Estradiol (AID 2283440; active = hit-call score of the fitted dose curve at least 0.9, where 1 is the maximum; inactive = score below 0.9;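 note: estradiol secreted into medium quantified by LC-MS/MS after dansyl derivatisation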); details: actives raise or lower the signal
Outline: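 H295R, 48 h forskolin (10 uM) prestim → 48 h compound, 0.1% DMSO final. Estradiol in medium: MTBE extraction, dansyl chloride derivatization, LC-MS/MS. Fit bidirectional vs DMSO baseline; MTT viability in same wells.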

Measured: AC50

Chain of mouse Estrogen Receptor alpha (Era), Esr1 (gene 13982) (P19785 whole entry, looked up): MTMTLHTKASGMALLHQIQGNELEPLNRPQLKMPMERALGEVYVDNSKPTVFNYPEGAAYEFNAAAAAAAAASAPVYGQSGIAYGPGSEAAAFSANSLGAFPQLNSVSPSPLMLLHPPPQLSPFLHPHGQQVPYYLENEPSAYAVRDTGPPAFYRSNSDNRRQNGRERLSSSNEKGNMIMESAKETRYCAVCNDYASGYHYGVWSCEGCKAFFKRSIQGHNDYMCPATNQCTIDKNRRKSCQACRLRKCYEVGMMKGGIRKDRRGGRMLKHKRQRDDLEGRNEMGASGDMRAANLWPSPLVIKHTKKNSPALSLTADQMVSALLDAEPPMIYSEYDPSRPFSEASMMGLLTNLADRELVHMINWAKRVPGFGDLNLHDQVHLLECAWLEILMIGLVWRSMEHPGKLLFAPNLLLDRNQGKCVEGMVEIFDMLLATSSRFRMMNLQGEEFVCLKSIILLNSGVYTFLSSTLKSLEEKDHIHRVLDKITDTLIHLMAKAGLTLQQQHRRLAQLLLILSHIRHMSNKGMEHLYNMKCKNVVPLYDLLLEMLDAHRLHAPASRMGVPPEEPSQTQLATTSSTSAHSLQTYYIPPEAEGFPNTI
Chain of Peroxisome proliferator-activated receptor gamma (Homo sapiens) (P37231 whole entry, looked up, the tested form may be a part): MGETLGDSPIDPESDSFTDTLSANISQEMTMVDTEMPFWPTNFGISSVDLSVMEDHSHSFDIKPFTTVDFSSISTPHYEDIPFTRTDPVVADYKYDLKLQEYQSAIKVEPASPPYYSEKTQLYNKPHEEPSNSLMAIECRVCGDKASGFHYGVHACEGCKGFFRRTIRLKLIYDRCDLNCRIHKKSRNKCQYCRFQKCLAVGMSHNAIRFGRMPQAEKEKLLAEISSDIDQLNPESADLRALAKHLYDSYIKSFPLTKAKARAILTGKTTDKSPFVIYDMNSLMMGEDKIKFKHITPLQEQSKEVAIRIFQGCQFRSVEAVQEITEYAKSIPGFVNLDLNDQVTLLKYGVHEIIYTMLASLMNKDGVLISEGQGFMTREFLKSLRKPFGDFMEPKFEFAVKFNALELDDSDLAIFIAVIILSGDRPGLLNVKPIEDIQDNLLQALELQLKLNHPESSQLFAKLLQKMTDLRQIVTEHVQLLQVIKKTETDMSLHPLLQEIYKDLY
Chain of Retinoic acid receptor RXR-alpha (Homo sapiens) (P19793 whole entry, looked up, the tested form may be a part): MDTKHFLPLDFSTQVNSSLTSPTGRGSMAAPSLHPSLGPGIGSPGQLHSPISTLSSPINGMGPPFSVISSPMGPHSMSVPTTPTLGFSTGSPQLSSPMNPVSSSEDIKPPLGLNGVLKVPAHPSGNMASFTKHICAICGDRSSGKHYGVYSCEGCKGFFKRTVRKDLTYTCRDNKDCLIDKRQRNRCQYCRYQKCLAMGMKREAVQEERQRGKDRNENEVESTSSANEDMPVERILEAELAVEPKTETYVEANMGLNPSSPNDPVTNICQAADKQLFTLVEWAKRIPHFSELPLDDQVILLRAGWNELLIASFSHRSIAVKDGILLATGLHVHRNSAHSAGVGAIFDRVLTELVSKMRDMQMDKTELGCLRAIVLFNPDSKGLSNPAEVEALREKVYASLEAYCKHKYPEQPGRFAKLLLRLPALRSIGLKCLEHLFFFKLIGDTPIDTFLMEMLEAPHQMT
Chain of Estrogen receptor beta (Homo sapiens) (Q92731 whole entry, looked up, the tested form may be a part): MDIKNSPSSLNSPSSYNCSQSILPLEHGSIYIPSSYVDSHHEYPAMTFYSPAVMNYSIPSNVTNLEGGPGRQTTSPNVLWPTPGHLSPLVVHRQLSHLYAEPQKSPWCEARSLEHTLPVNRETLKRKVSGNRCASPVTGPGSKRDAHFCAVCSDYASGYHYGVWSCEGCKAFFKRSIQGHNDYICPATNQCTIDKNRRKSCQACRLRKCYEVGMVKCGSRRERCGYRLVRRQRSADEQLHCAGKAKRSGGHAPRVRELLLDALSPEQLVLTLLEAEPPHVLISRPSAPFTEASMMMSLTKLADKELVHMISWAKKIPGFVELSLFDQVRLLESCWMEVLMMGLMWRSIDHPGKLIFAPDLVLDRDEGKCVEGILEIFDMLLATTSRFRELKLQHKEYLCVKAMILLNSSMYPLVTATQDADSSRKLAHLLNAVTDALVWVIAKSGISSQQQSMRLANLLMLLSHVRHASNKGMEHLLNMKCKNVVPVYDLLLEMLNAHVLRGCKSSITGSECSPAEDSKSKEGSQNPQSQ
Chain of Agonist Androgen Response Element (ARE), AR (gene 367) (P10275 whole entry, looked up): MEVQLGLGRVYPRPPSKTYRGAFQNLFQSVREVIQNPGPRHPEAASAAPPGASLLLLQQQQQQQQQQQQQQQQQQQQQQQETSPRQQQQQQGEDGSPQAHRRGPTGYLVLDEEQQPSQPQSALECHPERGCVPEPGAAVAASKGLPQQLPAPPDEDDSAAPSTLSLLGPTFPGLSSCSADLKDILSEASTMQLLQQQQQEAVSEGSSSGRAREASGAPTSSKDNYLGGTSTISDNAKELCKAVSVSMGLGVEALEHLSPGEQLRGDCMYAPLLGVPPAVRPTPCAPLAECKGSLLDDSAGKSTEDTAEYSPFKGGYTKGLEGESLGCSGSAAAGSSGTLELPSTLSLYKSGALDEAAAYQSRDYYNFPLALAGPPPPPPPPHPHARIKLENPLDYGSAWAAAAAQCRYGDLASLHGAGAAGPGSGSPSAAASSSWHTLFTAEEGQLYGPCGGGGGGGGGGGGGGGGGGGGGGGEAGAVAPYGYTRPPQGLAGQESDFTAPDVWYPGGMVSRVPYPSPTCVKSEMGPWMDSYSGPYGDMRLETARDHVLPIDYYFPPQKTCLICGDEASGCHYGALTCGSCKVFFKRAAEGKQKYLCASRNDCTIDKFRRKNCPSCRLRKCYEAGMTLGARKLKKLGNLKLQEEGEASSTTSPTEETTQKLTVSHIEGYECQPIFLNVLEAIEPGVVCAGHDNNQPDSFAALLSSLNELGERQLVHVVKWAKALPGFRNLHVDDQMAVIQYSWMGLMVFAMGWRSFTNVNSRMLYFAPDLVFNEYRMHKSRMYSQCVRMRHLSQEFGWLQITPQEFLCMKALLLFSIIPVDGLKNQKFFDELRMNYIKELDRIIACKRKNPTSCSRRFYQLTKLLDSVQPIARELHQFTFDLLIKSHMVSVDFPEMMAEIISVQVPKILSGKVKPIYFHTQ
Chain of Estrogen receptor (Homo sapiens) (P03372 whole entry, looked up): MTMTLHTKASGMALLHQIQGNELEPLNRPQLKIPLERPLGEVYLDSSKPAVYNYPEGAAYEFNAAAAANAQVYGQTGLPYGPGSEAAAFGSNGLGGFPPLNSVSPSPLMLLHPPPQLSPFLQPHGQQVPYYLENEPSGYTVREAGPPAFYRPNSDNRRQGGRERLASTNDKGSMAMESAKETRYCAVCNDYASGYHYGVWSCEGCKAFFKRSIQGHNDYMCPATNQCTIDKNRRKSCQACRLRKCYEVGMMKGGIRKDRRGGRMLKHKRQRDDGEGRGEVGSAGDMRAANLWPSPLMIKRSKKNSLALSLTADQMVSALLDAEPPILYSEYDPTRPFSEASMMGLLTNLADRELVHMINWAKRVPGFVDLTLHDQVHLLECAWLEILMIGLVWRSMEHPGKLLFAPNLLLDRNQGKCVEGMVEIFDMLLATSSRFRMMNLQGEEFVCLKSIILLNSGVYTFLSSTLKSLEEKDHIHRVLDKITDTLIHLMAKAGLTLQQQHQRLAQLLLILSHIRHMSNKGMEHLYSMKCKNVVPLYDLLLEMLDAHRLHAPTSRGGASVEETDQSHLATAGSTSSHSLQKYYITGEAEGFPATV
Chain of Bile acid receptor (Homo sapiens) (Q96RI1 whole entry, looked up, the tested form may be a part): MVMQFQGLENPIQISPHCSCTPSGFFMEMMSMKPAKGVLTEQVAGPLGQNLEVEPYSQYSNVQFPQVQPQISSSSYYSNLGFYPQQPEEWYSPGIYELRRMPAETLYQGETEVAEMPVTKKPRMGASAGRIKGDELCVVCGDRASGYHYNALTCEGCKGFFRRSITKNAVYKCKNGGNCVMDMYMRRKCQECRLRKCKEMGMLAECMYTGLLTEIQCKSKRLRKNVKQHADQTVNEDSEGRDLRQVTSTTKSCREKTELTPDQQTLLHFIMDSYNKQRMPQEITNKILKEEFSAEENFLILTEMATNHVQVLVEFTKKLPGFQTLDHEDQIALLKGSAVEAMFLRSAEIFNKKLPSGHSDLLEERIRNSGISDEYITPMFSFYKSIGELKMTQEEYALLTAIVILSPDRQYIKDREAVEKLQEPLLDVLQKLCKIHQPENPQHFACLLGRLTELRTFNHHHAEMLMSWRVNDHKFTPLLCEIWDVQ

c1ccc2cc3ccccc3cc2c1
inactive: [1] | [2] | [3] | [4] | [5] | [6] | [8] | [9] | [10]
active: [7] 72.7 µM

C[C@]12C=CC(=O)C=C1CC[C@H]1[C@@H]3C[C@@H](O)[C@](O)(C(=O)CO)[C@@]3(C)C[C@H](O)[C@@]12F
active: [14] 19.8 µM | [16] 11.2 µM
not listed: [1] | [2] | [4] | [5] | [18] | [19] | [20]
inactive: all other assays above

CCOC(N)=O
inactive: [11] | [2] | [3] | [6] | [7] | [10]

CCc1cccc(CC)c1N
inactive: [18] | [1] | [2] | [3] | [6] | [7] | [10]

NC(=O)N1c2ccccc2C=Cc2ccccc21
inactive: [11] | [1] | [3] | [7] | [8] | [9] | [10]

CC(C)C(=O)Nc1ccc([N+](=O)[O-])c(C(F)(F)F)c1
active: [10] 67 µM
inactive: [11] | [1] | [3] | [4] | [6] | [8] | [9]

C=CCc1cc(S(=O)(=O)c2ccc(O)c(CC=C)c2)ccc1O
active: [11] 14.6 µM | [12] 12.4 µM | [13] 0.165 µM | [14] 0.0971 µM | [15] 5.57 µM | [16] 0.673 µM | [17] 0.351 µM
not listed: [4] | [5] | [6] | [7] | [18]
inactive: all other assays above

COCc1nnc(-c2ccc[n+]([O-])c2)n1-c1c(Cl)c(Cl)cc2[nH]c(=O)c(=O)[nH]c12
inactive: [1] | [2] | [3] | [4] | [6] | [7] | [8] | [9] | [10]

CC(C)CCCCCCOC(=O)C1CCCCC1C(=O)OCCCCCCC(C)C (stereo not given)
inactive: [11] | [1] | [3] | [4] | [6] | [7] | [8] | [9] | [10]

NC(=O)N(O)[C@@H]1COc2cc(OCc3ccccc3)ccc21
inactive: [1] | [2] | [3] | [4] | [5] | [6] | [7] | [8] | [9] | [10]

Cc1cccc(O)c1C
inactive: [11] | [1] | [2] | [3] | [4] | [5] | [8] | [9]

CCc1ccc(O)c(C(C)(C)C)c1
inactive: [11] | [1] | [3] | [8] | [9] | [10]

Cc1nc(-c2ccccn2)ncc1C(=O)Nn1cc(C)c2cc(F)ccc21
inactive: [18] | [1] | [2] | [3] | [5] | [7] | [8] | [9] | [10]

OCCOCCOCCO
inactive: [11] | [18] | [1] | [3] | [6] | [7] | [8] | [9] | [10]

c1ccc(C(O[C@@H]2CCCN(CCc3ccc4c(c3)OCO4)C2)c2ccccc2)cc1
inactive: [2] | [3] | [6] | [8] | [9]
active: [11] 25 µM | [1] 38.5 µM | [6] 89 µM | [7] 77.7 µM and 81.9 µM | [10] 50 µM

CCN(CC)C(=S)SSC(=S)N(CC)CC
active: [3] 77.7 µM
not listed: [2] | [6] | [7] | [11]
inactive: all other assays above

CCOc1ccc2[nH]cc(C(=O)NCc3ccccc3)c(=O)c2n1
active: [13] 68.1 µM
not listed: [6] | [11] | [14] | [15] | [16] | [18] | [19]
inactive: all other assays above
